We go through ten compounds from PubChem BioAssay (EPA / NIEHS).

Structures are written as SMILES. Inconclusive results are not listed. Where a structure was tested more than once in an assay, its records may differ in their call. The source made the active and inactive calls. The calls were made as follows, unless noted: active = hit-call score of the fitted dose curve at least 0.9, where 1 is the maximum; inactive = score below 0.9.

Assay [1] in a line: ATG_RORE_CIS: Attagene CIS-FACTORIAL HepG2 Assay for human RAR-related Orphan Receptor Element (RORE) (AID 2282959). The note with it: HepG2 Attagene cis-factorial RORE reporter, mRNA; actives raise or lower the signal. An outline of the steps:
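HepG2 cells carrying transiently transfected cis-regulated reporter units; RORE-driven reporter mRNA quantified 24 h post-dosing by RT-PCR, 6-FAM primer extension, HpaI digestion and capillary electrophoresis. Bidirectional fit versus DMSO.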

For assay [2], the target named is Transcription factor Sp1 (Homo sapiens) (UniProt P08047). As to the kind of experiment: ATG_Sp1_CIS: Attagene CIS-FACTORIAL HepG2 Assay for human Specificity Protein 1 (Sp1) (AID 2282961). The note with it: HepG2 Sp1 cis-reporter transcription, actives raise or lower the signal. An outline of the steps: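 HepG2 cells transiently transfected with multiplexed cis-regulated reporter constructs, chemical exposure 24 h. Reporter mRNA quantified by RT-PCR with capillary electrophoresis; bidirectional fit relative to DMSO.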
Chain of Transcription factor Sp1 (Homo sapiens) (P08047 whole entry, looked up): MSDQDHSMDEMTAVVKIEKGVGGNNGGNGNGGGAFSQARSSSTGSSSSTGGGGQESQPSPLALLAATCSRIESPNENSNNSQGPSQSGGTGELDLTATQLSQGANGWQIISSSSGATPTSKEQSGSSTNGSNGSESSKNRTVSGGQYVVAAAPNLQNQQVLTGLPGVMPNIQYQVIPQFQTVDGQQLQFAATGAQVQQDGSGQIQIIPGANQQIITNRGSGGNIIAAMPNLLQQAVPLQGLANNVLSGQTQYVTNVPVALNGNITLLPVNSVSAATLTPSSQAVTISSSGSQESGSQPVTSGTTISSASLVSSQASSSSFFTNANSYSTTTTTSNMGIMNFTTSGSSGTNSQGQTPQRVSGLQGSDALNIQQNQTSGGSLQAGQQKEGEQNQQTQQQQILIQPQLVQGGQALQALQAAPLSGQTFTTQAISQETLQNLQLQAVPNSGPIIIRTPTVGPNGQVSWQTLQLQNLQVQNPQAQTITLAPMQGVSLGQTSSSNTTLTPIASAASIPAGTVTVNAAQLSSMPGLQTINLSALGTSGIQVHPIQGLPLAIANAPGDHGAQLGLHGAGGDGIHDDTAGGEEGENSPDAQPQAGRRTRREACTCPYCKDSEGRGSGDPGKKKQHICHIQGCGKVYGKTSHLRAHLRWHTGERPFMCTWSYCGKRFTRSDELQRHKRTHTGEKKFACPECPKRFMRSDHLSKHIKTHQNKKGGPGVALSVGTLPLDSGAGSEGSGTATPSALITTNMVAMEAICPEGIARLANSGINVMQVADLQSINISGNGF

Assay [3] can be described thus: ATG_SREBP_CIS: Attagene CIS-FACTORIAL HepG2 Assay for human Sterol Regulatory Element Binding (SREBP) (AID 2282962). The note with it: HepG2 Attagene cis-factorial SREBP reporter, mRNA; actives raise or lower the signal. An outline of the steps: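 HepG2 cells transiently transfected with multiplexed cis-promoter reporter units sensing endogenous transcription factors; reporter mRNA measured 24 h after dosing by RT-PCR, 6-FAM labeling, HpaI digestion and capillary electrophoresis. Bidirectional fit versus DMSO.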

Assay [4] deals with Signal transducer and activator of transcription 3 (Homo sapiens) (UniProt P40763). Put plainly: ATG_STAT3_CIS: Attagene CIS-FACTORIAL HepG2 Assay for human Signal Transducer and Activator of Transcription 3 (STAT3) (AID 2282963). The note with it: HepG2, Attagene cis-factorial STAT3 reporter transcription; actives raise or lower the signal. An outline of the steps: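 Transcript-level reporter assay. HepG2 transient MRTU transfection, 24 h exposure, fluorescence detection after RT-PCR and CE; DMSO baseline.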
Chain of Signal transducer and activator of transcription 3 (Homo sapiens) (P40763 whole entry, looked up): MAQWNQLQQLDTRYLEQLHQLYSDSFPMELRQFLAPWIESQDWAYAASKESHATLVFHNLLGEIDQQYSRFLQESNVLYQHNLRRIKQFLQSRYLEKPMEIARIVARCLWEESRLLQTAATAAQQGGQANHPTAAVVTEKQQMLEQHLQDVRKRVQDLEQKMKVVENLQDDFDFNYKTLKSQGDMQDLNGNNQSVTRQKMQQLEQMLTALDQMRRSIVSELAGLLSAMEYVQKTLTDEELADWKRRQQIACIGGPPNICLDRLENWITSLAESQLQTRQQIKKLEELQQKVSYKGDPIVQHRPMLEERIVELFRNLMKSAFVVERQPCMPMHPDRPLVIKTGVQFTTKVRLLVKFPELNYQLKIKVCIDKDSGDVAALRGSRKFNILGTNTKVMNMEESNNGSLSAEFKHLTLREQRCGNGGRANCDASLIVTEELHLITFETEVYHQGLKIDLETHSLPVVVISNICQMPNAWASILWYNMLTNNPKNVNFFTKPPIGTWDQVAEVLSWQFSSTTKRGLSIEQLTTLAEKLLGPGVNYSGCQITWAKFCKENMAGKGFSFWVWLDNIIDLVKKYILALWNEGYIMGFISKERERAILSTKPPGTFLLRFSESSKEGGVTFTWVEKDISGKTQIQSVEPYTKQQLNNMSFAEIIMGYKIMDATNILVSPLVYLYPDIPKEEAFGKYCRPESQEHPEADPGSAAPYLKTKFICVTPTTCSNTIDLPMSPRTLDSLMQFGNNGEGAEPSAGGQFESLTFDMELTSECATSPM

The nature of assay [5]: ATG_TA_CIS: Attagene CIS-FACTORIAL HepG2 Assay for human TA Basal Promoter (AID 2282964). The note with it: HepG2 Attagene CIS-factorial TA basal promoter reporter; actives raise or lower the signal. A digest of the protocol:
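Fluorescence from labelled RT-PCR reporter fragments, separated by capillary electrophoresis, gives the signal. Cells: HepG2 transiently carrying multiple reporter units, 24 h chemical dosing. Gain or loss relative to DMSO.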

A short description of assay [6]: ATG_TCF_b_cat_CIS: Attagene CIS-FACTORIAL HepG2 Assay for human T-Cell-Factor with beta-catenin (TCF/b-cat) (AID 2282965). The note with it: HepG2 TCF/beta-catenin cis-reporter transcription, actives raise or lower the signal. A digest of the protocol:
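Using capillary electrophoresis as the read-out, labelled reporter cDNA fragments from transiently transfected HepG2 were sized and quantified. Exposure lasted 24 hours; activity in either direction was referenced to DMSO.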

Assay [7] in a line: ATG_TAL_CIS: Attagene CIS-FACTORIAL HepG2 Assay for human TAL Basal Promoter (AID 2282966).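 Also: background control endpoint measuring basal TAL promoter reporter mRNA not a specific factor.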 The note with it: HepG2 Attagene cis-factorial TAL promoter reporter; actives raise or lower the signal. A digest of the protocol:
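In this cell-based multiplex, HepG2 liver cells bearing cis-promoter reporter constructs are dosed for 24 hours. Total RNA is reverse-transcribed and amplified, labelled fragments are sized by capillary electrophoresis, and signal changes are fitted bidirectionally versus DMSO.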

Assay [8] can be described thus: ATG_TGFb_CIS: Attagene CIS-FACTORIAL HepG2 Assay for human Transforming Growth Factor (TGF) (AID 2282967). The note with it: HepG2 Attagene CIS TGFb reporter, mRNA transcription; actives raise or lower the signal. A digest of the protocol:
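Bidirectional fitting relative to DMSO gave the endpoint. Underlying data: reporter mRNA from HepG2 cells carrying transiently transfected cis-regulated reporter constructs, harvested 24 h after dosing and analyzed by RT-PCR and capillary electrophoresis.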

Assay [9] has as its target Nuclear receptor subfamily 1 group I member 3 (Homo sapiens) (UniProt Q14994). As to the kind of experiment: ATG_CAR_TRANS: Attagene TRANS-FACTORIAL HepG2 Assay for human Constitutive Androstane Receptor (CAR) (AID 2282969; active = hit-call score of the fitted dose curve at least 0.9, where 1 is the maximum;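 also: activators raise reporter mRNA above DMSO so AC50 marks induction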). The note with it: HepG2 Attagene TRANS-FACTORIAL CAR reporter. An outline of the steps:
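HepG2 cells transiently transfected with multiplexed GAL4-UAS reporter units expressing chimeric NR-Gal4 proteins; compound exposure 24 h. Reporter mRNA measured by RT-PCR, 6-FAM labelling, HpaI digestion and capillary electrophoresis; gain-of-signal fitted against DMSO baseline.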

The target in assay [10] is Steroid hormone receptor ERR1 (Homo sapiens) (UniProt P11474). Put plainly: ATG_ERRa_TRANS: Attagene TRANS-FACTORIAL HepG2 Assay for human Estrogen-Related Receptor alpha (ERRa) (AID 2282971; active = hit-call score of the fitted dose curve at least 0.9, where 1 is the maximum). The note with it: HepG2 Attagene TRANS reporter, ERRa transactivation. A digest of the protocol: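 Transfected HepG2, 24 h dosing, ERRa-Gal4 chimera driving GAL4-UAS reporter. Readout: reporter mRNA via RT-PCR plus capillary electrophoresis (fluorescence). Positive direction vs DMSO control.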
Chain of Steroid hormone receptor ERR1 (Homo sapiens) (P11474 whole entry, looked up, the tested form may be a part): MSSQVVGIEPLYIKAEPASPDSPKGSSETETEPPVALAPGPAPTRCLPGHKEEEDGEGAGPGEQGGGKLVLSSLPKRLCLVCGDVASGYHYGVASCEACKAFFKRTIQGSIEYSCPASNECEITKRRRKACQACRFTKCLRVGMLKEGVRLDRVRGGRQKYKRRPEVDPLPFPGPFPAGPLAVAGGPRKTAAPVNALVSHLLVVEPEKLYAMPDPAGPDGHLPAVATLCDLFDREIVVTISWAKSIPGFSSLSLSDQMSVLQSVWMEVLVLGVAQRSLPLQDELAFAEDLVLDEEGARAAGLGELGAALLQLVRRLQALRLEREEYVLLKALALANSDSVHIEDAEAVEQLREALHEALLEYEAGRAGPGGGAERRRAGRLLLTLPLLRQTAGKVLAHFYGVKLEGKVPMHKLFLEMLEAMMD

Assay [11] concerns the target X-box-binding protein 1 (Homo sapiens) (UniProt P17861). Put plainly: ATG_Xbp1_CIS: Attagene CIS-FACTORIAL HepG2 Assay for human X-box Binding Protein 1 (XBP1) (AID 2282972). The note with it: HepG2 XBP1 cis-element reporter, Attagene multiplex; actives raise or lower the signal. An outline of the steps: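 HepG2 cells transiently transfected with multiple cis-element reporter units report endogenous TF activity; 24 h exposure, then reporter mRNA measured by RT-PCR, 6-FAM labelling, HpaI digestion and capillary electrophoresis. Bidirectional fitting versus DMSO.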

A short description of assay [12]: ATG_M_19_TRANS: Attagene TRANS-FACTORIAL HepG2 Assay for M19 Transcription Factor (Internal Marker) (AID 2282974; active = hit-call score of the fitted dose curve at least 0.9, where 1 is the maximum). The note with it: HepG2 Attagene TRANS-FACTORIAL M19 internal marker reporter. An outline of the steps:
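HepG2 transiently transfected with GAL4-UAS multiplex reporter constructs, exposed 24 h; reporter RNA quantified by RT-PCR, 6-FAM labeling, HpaI digestion and capillary electrophoresis; internal background marker fitted upward versus DMSO.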

Assay [13] can be described thus: ATG_GAL4_TRANS: Attagene TRANS-FACTORIAL HepG2 Assay for GAL4 (Internal Marker) (AID 2282976; active = hit-call score of the fitted dose curve at least 0.9, where 1 is the maximum). The note with it: HepG2 Attagene TRANS GAL4 internal marker reporter. A digest of the protocol: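 RT-PCR/capillary electrophoresis readout of reporter mRNA. HepG2, transient MRTU transfection (GAL4-UAS reporters), 24 h compound exposure. Background-control endpoint, positive direction vs DMSO baseline.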

Assay [14] concerns the target Glucocorticoid receptor (Homo sapiens) (UniProt P04150). Put plainly: ATG_GR_TRANS: Attagene TRANS-FACTORIAL HepG2 Assay for human Glucocorticoid Receptor (GR) (AID 2282978; active = hit-call score of the fitted dose curve at least 0.9, where 1 is the maximum;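 also: activators score as hits since higher reporter transcript over DMSO is fitted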). The note with it: HepG2 Attagene TRANS GR reporter, mRNA transcription. An outline of the steps: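 HepG2 cells transiently transfected with GAL4-UAS reporter units and exogenous GR-Gal4 chimera, dosed 24 h. Reporter mRNA by RT-PCR, FAM labeling, HpaI digest and capillary electrophoresis; gain-of-signal fit versus DMSO.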

Assay [15] concerns the target Bile acid receptor (Homo sapiens) (UniProt Q96RI1). Put plainly: ATG_FXR_TRANS: Attagene TRANS-FACTORIAL HepG2 Assay for Farnesoid X Receptor (FXR) (AID 2282979; active = hit-call score of the fitted dose curve at least 0.9, where 1 is the maximum;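 also: hits raise reporter mRNA above DMSO so AC50 marks FXR activation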). The note with it: HepG2 Attagene TRANS FXR-GAL4 reporter transcription. A digest of the protocol: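 Read-out: fluorescent reporter transcripts quantified by capillary electrophoresis after RT-PCR of total RNA. Source cells were HepG2 transiently carrying chimeric NR-GAL4 plus GAL4-UAS reporter units, dosed 24 h. Activity fitted upward relative to DMSO baseline.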

Assay [16] can be described thus: ATG_Sox_CIS: Attagene CIS-FACTORIAL HepG2 Assay for human SRY-box transcription factor (SOX) (AID 2282960). The note with it: HepG2 Attagene cis-factorial SOX reporter, mRNA; actives raise or lower the signal. An outline of the steps:
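HepG2 cells transiently transfected with multiple cis-regulated reporter units, then dosed for 24 h. Reporter mRNA quantified by RT-PCR, fluorescent labelling, HpaI digestion and capillary electrophoresis; bidirectional fit versus DMSO.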

The nature of assay [17]: ATG_VDRE_CIS: Attagene CIS-FACTORIAL HepG2 Assay for human Vitamin D Receptor Element (VDRE) (AID 2282968). The note with it: HepG2 VDRE cis-reporter transcription, actives raise or lower the signal. A digest of the protocol:
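RT-PCR/CE readout of reporter mRNA; HepG2, transient transfection, 24 h dosing; DMSO baseline; bidirectional analysis.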

Assay [18] concerns the target Estrogen receptor (Homo sapiens) (UniProt P03372). As to the kind of experiment: ATG_ERa_TRANS: Attagene TRANS-FACTORIAL HepG2 Assay for human Estrogen Receptor alpha (ERa) (AID 2282970; active = hit-call score of the fitted dose curve at least 0.9, where 1 is the maximum). The note with it: HepG2 Attagene TRANS ERa GAL4 reporter, mRNA. A digest of the protocol: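 After 24 h of compound treatment, RNA from HepG2 cells bearing transfected GAL4-UAS reporter constructs is converted to cDNA, amplified and fluorescently labelled. Capillary electrophoresis resolves the ERa-linked reporter; DMSO serves as negative control.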

In assay [19] the target is Estrogen-related receptor gamma (Homo sapiens) (UniProt P62508). Put plainly: ATG_ERRg_TRANS: Attagene TRANS-FACTORIAL HepG2 Assay for human Estrogen-Related Receptor gamma (ERRg) (AID 2282977; active = hit-call score of the fitted dose curve at least 0.9, where 1 is the maximum;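 also: hits increase reporter signal over DMSO so potencies reflect activators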). The note with it: HepG2 Attagene TRANS reporter, ERRg transactivation. A digest of the protocol:
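Transfect HepG2 with multiple GAL4-UAS reporter transcription units; dose chemicals 24 h; isolate RNA, reverse-transcribe with oligo(dT), PCR-amplify, label with 6-FAM, digest with HpaI; size fragments by capillary electrophoresis. DMSO serves as negative control.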

Chain of Glucocorticoid receptor (Homo sapiens) (P04150 whole entry, looked up, the tested form may be a part): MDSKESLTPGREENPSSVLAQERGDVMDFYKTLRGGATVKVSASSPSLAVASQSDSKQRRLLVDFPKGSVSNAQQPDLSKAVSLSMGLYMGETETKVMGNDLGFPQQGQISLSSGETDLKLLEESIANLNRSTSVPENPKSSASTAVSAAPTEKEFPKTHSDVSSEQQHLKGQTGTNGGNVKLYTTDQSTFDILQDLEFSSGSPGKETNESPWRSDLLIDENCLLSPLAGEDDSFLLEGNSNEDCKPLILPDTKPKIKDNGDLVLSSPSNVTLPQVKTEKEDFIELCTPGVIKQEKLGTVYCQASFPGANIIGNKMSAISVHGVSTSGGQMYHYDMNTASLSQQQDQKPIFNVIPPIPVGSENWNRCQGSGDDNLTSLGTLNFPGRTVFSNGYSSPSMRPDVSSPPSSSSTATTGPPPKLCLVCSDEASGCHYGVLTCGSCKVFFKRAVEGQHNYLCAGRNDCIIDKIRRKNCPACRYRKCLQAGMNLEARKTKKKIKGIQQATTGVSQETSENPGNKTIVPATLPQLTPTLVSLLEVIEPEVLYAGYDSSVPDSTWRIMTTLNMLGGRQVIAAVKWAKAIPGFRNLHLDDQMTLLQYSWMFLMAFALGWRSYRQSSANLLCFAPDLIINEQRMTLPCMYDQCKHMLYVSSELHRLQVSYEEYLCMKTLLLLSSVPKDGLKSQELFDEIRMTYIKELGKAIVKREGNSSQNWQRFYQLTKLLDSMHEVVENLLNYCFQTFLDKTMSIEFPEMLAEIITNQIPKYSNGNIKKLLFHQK
Chain of X-box-binding protein 1 (Homo sapiens) (P17861 whole entry, looked up): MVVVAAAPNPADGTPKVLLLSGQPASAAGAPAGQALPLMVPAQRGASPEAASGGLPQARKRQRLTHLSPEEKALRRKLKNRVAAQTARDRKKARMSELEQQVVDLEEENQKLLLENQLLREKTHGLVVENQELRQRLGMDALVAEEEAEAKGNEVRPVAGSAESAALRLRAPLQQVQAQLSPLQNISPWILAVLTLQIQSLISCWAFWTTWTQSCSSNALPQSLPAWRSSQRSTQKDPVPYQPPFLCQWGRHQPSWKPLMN
Chain of Estrogen receptor (Homo sapiens) (P03372 whole entry, looked up, the tested form may be a part): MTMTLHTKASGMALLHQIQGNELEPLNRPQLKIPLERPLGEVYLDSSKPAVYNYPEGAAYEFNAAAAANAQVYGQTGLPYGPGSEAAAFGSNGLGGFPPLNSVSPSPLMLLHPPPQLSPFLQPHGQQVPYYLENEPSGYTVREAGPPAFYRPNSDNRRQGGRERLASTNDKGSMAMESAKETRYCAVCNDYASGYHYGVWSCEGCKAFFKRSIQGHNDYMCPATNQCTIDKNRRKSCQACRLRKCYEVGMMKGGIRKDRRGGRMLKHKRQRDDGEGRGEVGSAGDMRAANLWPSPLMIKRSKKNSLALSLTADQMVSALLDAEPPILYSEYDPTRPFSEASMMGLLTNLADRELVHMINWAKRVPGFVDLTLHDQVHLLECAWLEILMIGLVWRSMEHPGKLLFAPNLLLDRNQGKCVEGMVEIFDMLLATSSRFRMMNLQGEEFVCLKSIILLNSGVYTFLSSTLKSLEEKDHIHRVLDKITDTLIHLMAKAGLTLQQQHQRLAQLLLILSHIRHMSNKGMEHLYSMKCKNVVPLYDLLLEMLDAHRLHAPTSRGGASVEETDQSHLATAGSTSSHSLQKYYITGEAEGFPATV
Chain of Bile acid receptor (Homo sapiens) (Q96RI1 whole entry, looked up, the tested form may be a part): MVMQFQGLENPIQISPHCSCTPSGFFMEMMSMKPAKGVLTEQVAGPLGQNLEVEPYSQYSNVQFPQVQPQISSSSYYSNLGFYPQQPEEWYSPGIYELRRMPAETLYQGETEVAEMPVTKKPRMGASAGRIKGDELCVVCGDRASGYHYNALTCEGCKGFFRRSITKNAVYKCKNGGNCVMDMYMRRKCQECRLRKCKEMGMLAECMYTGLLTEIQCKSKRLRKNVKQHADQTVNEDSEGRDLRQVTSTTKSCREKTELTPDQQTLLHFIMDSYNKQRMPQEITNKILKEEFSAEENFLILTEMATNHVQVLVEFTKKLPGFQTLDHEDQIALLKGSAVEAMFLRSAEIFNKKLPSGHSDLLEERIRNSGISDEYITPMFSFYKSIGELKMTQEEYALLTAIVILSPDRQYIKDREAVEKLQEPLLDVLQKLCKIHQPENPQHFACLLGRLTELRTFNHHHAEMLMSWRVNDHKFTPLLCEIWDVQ
Chain of Nuclear receptor subfamily 1 group I member 3 (Homo sapiens) (Q14994 whole entry, looked up, the tested form may be a part): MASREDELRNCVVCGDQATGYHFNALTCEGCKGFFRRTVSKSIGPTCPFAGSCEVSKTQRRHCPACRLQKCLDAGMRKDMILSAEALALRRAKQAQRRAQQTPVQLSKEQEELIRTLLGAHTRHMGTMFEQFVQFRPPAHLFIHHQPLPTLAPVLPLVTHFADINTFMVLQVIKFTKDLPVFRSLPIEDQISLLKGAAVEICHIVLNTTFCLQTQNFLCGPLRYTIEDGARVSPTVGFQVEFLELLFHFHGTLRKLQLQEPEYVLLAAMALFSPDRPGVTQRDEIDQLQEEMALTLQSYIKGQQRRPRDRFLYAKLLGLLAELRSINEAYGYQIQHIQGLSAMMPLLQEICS
Chain of Estrogen-related receptor gamma (Homo sapiens) (P62508 whole entry, looked up, the tested form may be a part): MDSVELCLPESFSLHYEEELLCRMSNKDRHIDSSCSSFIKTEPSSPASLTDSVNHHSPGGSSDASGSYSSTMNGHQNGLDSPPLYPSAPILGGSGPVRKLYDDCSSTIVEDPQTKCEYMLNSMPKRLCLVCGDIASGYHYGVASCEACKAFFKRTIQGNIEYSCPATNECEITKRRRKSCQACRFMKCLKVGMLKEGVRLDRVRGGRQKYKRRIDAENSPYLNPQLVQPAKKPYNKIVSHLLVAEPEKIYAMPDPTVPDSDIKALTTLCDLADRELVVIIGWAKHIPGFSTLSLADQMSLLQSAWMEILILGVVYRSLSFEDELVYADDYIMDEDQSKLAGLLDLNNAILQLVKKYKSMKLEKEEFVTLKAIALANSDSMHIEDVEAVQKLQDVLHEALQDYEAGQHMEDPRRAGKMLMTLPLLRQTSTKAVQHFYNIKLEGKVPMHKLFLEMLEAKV

The term AC50 denotes the midpoint of the concentration-response curve, whichever way the signal moves. As for `Cc1ccccc1OP(=O)(Oc1ccccc1)Oc1ccccc1`, the outcome in assay [1], in assay [2], in assay [4], in assay [5], in assay [6] and in assay [7] was inactive. Besides, the result in assay [8], in assay [9], in [10], in assay [11], in assay [12] and in [13] was inactive. For the same compound, the result in assay [14] and in assay [15] was inactive. Moreover, the concentration at half-maximal activity (AC50) in [3] is 7.9 µM (active).
As to `CCCCCCCCCCCCOS(=O)(=O)O`, the result in assay [16], in assay [2], in assay [3], in assay [4], in [5] and in [6] was inactive. The compound was classed as inactive in assay [7], in assay [8], in assay [11], in assay [12], in assay [13] and in [14]. For the same compound, the AC50 in assay [4] is 11.1 µM (active).
Turning to `C[N+](C)(C)Cc1ccccc1`, the compound was called inactive in [16], in [2], in [3], in [4], in assay [5] and in assay [6]. The outcome in assay [7], in assay [8], in assay [17], in assay [18], in assay [11] and in assay [13] was inactive. Also, in [15], the call was inactive.
As for `Brc1c(Br)c(Br)c(Oc2c(Br)c(Br)c(Br)c(Br)c2Br)c(Br)c1Br`, the compound was called inactive in [16], in assay [2], in [3], in assay [4], in assay [5] and in assay [6]. In addition, the outcome in assay [7], in assay [8], in assay [17], in assay [9], in assay [10] and in [11] was inactive. The call in [13] and in [14] was inactive.
With `CCCCC(CC)C(=O)Cl` (stereo not given), the call in [1], in assay [2], in assay [3], in [4], in assay [5] and in assay [6] was inactive. Further, the compound was called inactive in assay [7], in [8], in assay [18], in assay [11] and in [15].
With `CCN(N=O)C(N)=O`, the compound was called inactive in assay [1], in [2], in [3], in assay [4], in [5] and in assay [6]. The result in [7], in [8], in assay [17], in assay [11], in [12] and in assay [13] was inactive. Also, the compound was classed as inactive in [14] and in assay [15].
Consider `O=C=Nc1ccc(Cl)cc1`, for which the result in assay [16], in assay [2], in assay [3], in [4], in assay [5] and in [6] was inactive. The outcome in assay [7], in [8], in assay [9], in [11], in assay [12] and in assay [13] was inactive.
On to `O=C(O)COc1ccc(Cl)cc1`, for which the outcome in [2], in [3], in assay [4], in [5], in [6] and in assay [7] was inactive. Also, the call in assay [8], in assay [17], in [9], in [18], in [10] and in assay [11] was inactive. Further, the outcome in assay [12], in [13], in assay [19] and in [14] was inactive.
`Oc1ccc(Cc2ccc(O)cc2)cc1`: the compound was classed as inactive in assay [2], in assay [3], in [4], in assay [5], in assay [6] and in assay [7]. The result in [8], in assay [11] and in assay [14] was inactive. Besides, the AC50 in assay [18] was 0.842 µM (active).
In the case of `N#Cc1ccc(Cl)cc1`, the result in [16], in assay [2], in [3], in assay [4], in assay [5] and in assay [6] was inactive. In addition, the outcome in assay [7], in [8], in assay [17], in assay [10], in assay [11] and in assay [19] was inactive.
